Consider 6 compounds from PubChem BioAssay (NCATS).

The nature of experiment [1]: Viability qHTS for spleen associated tyrosine kinase inhibitor (SYKi) naive MV4-11 cells (AID 1963823). Note: nearly all actives have a fitted effect of over 40% in size. An outline of the steps: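 Compounds were dispensed acoustically onto plates, MV4-11 cells (SYKi-naive) added at 500 per well, and plates incubated 72 hr at 37 C. CellTiter-Glo was added and luminescence measured after 10 min.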
For orientation: Quantitative high-throughput screening tests each substance at several concentrations.

A short description of experiment [2]: Viability qHTS for spleen associated tyrosine kinase inhibitor (SYKi) drug resistant MV4-11 cells (AID 1963824). Note: nearly all actives have a fitted effect of over 35% in size. An outline of the steps:
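SYK-inhibitor-resistant MV4-11 AML cells were seeded at 500 per well onto compound and cultured 72 hours (37 °C, 5% CO2). CellTiter-Glo was then added, and after 10 min at room temperature, luminescence gave viability.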

Inconclusive results are not listed. Unmarked numbers belong to inactive results. The source made the active and inactive calls. Calls come from the whole dose curve; as a rule, active = well fitted cell-killing curve with a large enough effect; inconclusive = small, poorly fitted or top-dose-only effect, or effect the other way; inactive = no such curve, though single readings can be large or run the other way.
Potency is the fitted concentration of half-maximal effect.

`COc1ccc(Cl)cc1[C@@]1(F)C(=O)Nc2cc(C(F)(F)F)ccc21`: the Potency in experiment [1] was 9.2 µM (active); in experiment [2] it was 6.51 µM (active).

Take `CC1OC(OC2C(C)OC(OC3C(OC(=O)C45CCC(C)(C)CC4C4=CCC6C7(C)CCC(OC8OC(C(=O)O)C(O)C(O)C8OC8OC(CO)C(O)C(OC9OC(C)C(O)C(O)C9O)C8O)C(C)(CO)C7CCC6(C)C4(C)CC5)OC(CO)C(O)C3O)C(O)C2O)C(O)C(O)C1O` (configuration not stated): the viability (% of control) in experiment [1] is 89.1% [at 9.25 µM]. The viability, % of control in experiment [2] was 97% [at 9.25 µM].

For the compound `O=C(O)CCc1c(C(=O)O)[nH]c2cc(Cl)cc(Cl)c12`, the Potency entry in experiment [1] and in experiment [2] was “inactive” in each case.

As to `C[C@@H]1O[C@@H](O[C@@H]2[C@@H](O)[C@H](O[C@H]3CC[C@@]4(C)C(CC[C@]5(C)C4CC=C4[C@@H]6CC(C)(C)CC[C@]6(C(=O)O[C@@H]6O[C@H](CO)[C@@H](O)[C@H](O)[C@H]6O)CC[C@]45C)C3(C)C)O[C@H](C(=O)O)[C@H]2O)[C@H](O)[C@H](O)[C@H]1O` (some centres not stated), the viability (% of control) in experiment [1] was 80.6% [at 9.25 µM]. Besides, the viability, % of control in experiment [2] was 81.8% [at 9.25 µM].

For `C=C1C(O)C[C@@H]2C(C(=O)O)=CO[C@@H](O[C@@H]3O[C@H](CO)[C@@H](O)[C@H](O)[C@H]3OC(=O)c3ccc(O)cc3)[C@H]12` (some centres not stated), the Potency result in experiment [1] and in experiment [2] was “inactive” throughout.

In the case of `C[C@@H]1O[C@@H](O[C@H]2[C@H](O[C@H]3[C@H](O[C@H]4CC[C@@]5(C)C(CC[C@]6(C)C5CC=C5[C@@H]7CC(C)(C)CC[C@]7(C(=O)O[C@@H]7O[C@H](CO)[C@@H](O[C@@H]8O[C@@H](C)[C@H](O)[C@@H](O)[C@H]8O)[C@H](O)[C@H]7O)CC[C@]56C)C4(C)C)OC[C@H](O)[C@@H]3O)O[C@H](CO)[C@@H](O)[C@@H]2O)[C@H](O)[C@H](O)[C@H]1O` (some centres not stated), the viability (% of control) in experiment [1] was 3.73% [at 9.25 µM]. In addition, the viability, % of control in experiment [2] was 2.33% [at 9.25 µM].
